PfHsp40 yeast – restores yeast growth despite PfHsp40 toxicity; AID 504582; 340,000 compounds, 0.68% hits; growth rescue, % at 12.5 µM; S. cerevisiae expressing PfHsp40, growth rescue, ATP luminescence; in the data active means growth rescue above about 28%, passing the limit was not always enough; inconclusive means no clear call, values can overlap the other calls;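 further: yeast W303a lacking pdr1 and pdr3 grown in galactose medium; growth measured after three days at 30 °C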
Sa RN4220 lethal – S. aureus RN4220 growth inhibition; AID 1259311; 330,000 compounds, 0.33% hits; inhibition, % (test concentration not listed); OD600, 16 h; in the data active means inhibition above about 85%;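 further: plate controls were untreated cells for no effect and reference antibiotic for full effect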
SSB-PriA inh – blocks PriA binding to SSB C-terminal tail; AlphaScreen SSBct-PriA binding, biotinylated peptide; inhibition, % at 33 µM; 430,000 compounds, 0.6% hits; in the data active means inhibition mostly above about 37%, no sharp cut-off; inactive means mostly below about 20%;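 further: plate controls were negative control peptide for no effect and reference peptide for full effect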
Mtb hypoxia rep – Mtb hypoxia fluorescent reporter inhibition | M. tuberculosis hypoxia-regulated fluorescent reporter, fluorescence | fluorescence inhibition, % (no concentration beside the values) | 300,000 compounds, 0.1% hits | AID 1159583; in the data active means fluorescence inhibition mostly above about 23%, no sharp cut-off; inactive means mostly below about 17%
Sa ugtP lethal – compounds lethal to S. aureus RN4220 ugtP deletion mutant. OD600 growth, 16 h. growth inhibition, % (test concentration not listed). 330,000 compounds, 0.54% hits. AID 1259309; in the data active means growth inhibition above about 68%;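 further: plate controls were untreated wells for no effect and antibiotic for full effect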
VHR inh abs – blocks human VHR1 dual specificity phosphatase; P51452; recombinant VHR phosphatase, pNPP absorbance; inhibition, % at 13.3 µM; 290,000 compounds, 0.52% hits; in the data active means inhibition above about 50%
Target sequence (P51452 whole entry, looked up): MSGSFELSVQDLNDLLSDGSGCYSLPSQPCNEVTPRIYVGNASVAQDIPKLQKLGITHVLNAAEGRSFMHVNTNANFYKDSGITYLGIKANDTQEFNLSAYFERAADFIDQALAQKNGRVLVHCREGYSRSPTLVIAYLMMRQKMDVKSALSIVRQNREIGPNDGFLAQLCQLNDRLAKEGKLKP
* marks the source's active call; other numbers are inactive results; ! = a repeat was not active. Hits are enriched below; roughly 1.8% of the tested compounds scored in any of these assays.

`COc1ccc(C(N)=NOC(=O)CSc2ccccc2)cc1OC` gave SSB-PriA inh -35.
`Cn1cc(CC(=O)Nc2nc(-c3ccco3)cs2)c2ccccc21` gave SSB-PriA inh 27.
Screening CCOc1cccc(/C=N/NC(=O)c2cccnc2)c1O returned PfHsp40 yeast -1 and VHR inh abs 52*.
Screening COc1cc(NC(=O)c2ccc([N+](=O)[O-])o2)ccc1NC(=O)c1cccs1 returned PfHsp40 yeast 3, Sa RN4220 lethal 100*, SSB-PriA inh -1, Mtb hypoxia rep 0, Sa ugtP lethal 100* and VHR inh abs 11.
`Cc1ccc(-n2nnnc2CNC(=O)c2ccco2)cc1C` gave SSB-PriA inh 2.
Screening Cc1ccc(CONC(=O)c2ccc([N+](=O)[O-])cc2)cc1 returned PfHsp40 yeast 38*, Sa RN4220 lethal 3, SSB-PriA inh -4, Mtb hypoxia rep 5 and Sa ugtP lethal -1.
For O=C(NNC(=O)c1cccc2ccccc12)c1ccccc1O the results were PfHsp40 yeast 29*, Sa RN4220 lethal 26, SSB-PriA inh -9, Mtb hypoxia rep 11, Sa ugtP lethal 12 and VHR inh abs 5.
For Cc1ccc2c(C(=O)CN3CCCCC3CCO)c(C)[nH]c2c1 (stereo unspecified) the results were PfHsp40 yeast 0, Sa RN4220 lethal -2, SSB-PriA inh -29, Sa ugtP lethal -1 and VHR inh abs 4.
`Cc1ccc(S(=O)(=O)n2ccc(-c3ccc(OCc4c(F)cccc4Cl)cc3)n2)cc1` gave PfHsp40 yeast -1, Sa RN4220 lethal 0, SSB-PriA inh -8, Mtb hypoxia rep 13, Sa ugtP lethal -5 and VHR inh abs 53*.
`O=C(/C=C/c1ccc2c(c1)OCO2)NCc1n[nH]c(=O)c2ccccc12` gave SSB-PriA inh -7.
`CCOc1cccc(CNCCO)c1OCc1ccc(Cl)cc1Cl` gave PfHsp40 yeast -1, Sa RN4220 lethal 0, SSB-PriA inh -5, Mtb hypoxia rep 8, Sa ugtP lethal -14 and VHR inh abs 0.
For Cc1ccc(CSC(Nc2ccc(F)cc2)=C(C#N)C#N)cc1 the results were PfHsp40 yeast 0, Sa RN4220 lethal 97*, SSB-PriA inh -5, Mtb hypoxia rep 0, Sa ugtP lethal 97* and VHR inh abs -12.
N#Cc1cnc(-c2ccccn2)nc1N was read as SSB-PriA inh 83*.
Screening O=C(CSc1ccc(-c2ccccn2)nn1)NCc1ccccc1 returned PfHsp40 yeast 270*, Sa RN4220 lethal 3, SSB-PriA inh 50*!, Mtb hypoxia rep 15, Sa ugtP lethal 2 and VHR inh abs -3.
For COc1cc(/C=C/C(=O)N2C(=O)c3cccc(N)c3C2=O)cc(OC)c1OC the results were PfHsp40 yeast -1, SSB-PriA inh -23 and VHR inh abs 55*.
`COC(=O)c1c(NC(=O)CCCC(=O)O)sc2c1CCC2` gave PfHsp40 yeast -1, Sa RN4220 lethal 8, SSB-PriA inh 73*, Mtb hypoxia rep 3, Sa ugtP lethal -4 and VHR inh abs -16.
COc1ccc(O)c(C=Nc2nc3ccccc3n2C)c1 was read as Sa RN4220 lethal 2, SSB-PriA inh -15, Mtb hypoxia rep 3 and Sa ugtP lethal 1.
`OCCN1CCN(Cc2ccc(O)c3ncccc23)CC1` gave SSB-PriA inh 115*.
O=C(NC[C@]1(O)CCc2ccccc21)c1ccc(Cl)cc1 was read as SSB-PriA inh -13.
CCCNC(=O)C1CCN(c2ccc(S(=O)(=O)N3CCOCC3)cc2Cl)CC1 was read as PfHsp40 yeast -1, Sa RN4220 lethal 6, SSB-PriA inh 2, Mtb hypoxia rep 9, Sa ugtP lethal 5 and VHR inh abs 57*.
For CC(=O)N1C(C)C=C[C@]1(Cc1ccccc1)C(=O)NCCN1CCOCC1 (stereo partly specified) the results were Sa RN4220 lethal 4, Mtb hypoxia rep 4 and Sa ugtP lethal 4.
Screening CCCC(=O)NC(c1cccs1)c1cc([N+](=O)[O-])c2cccnc2c1O (stereo unspecified) returned PfHsp40 yeast 0, Sa RN4220 lethal 80, SSB-PriA inh 29, Mtb hypoxia rep 15, Sa ugtP lethal 91* and VHR inh abs 28.
`O=C(O)CN1CCNCCN(CC(=O)O)CCNCC1` gave PfHsp40 yeast 107* and SSB-PriA inh -14.
Screening CC(C)C[C@@H]1CN=C(N)N1C[C@@H]1CCCN1C[C@@H](C(C)C)N1C[C@@H](Cc2ccccc2)N(CCc2ccc(Cl)c(Cl)c2)C1=N returned PfHsp40 yeast 2, Sa RN4220 lethal 99*, SSB-PriA inh -1, Mtb hypoxia rep 10 and Sa ugtP lethal 100*.
`Cc1ccc2c(c1)CC1(CN2C)C(=O)NC(=O)N(c2ccc(C)c(C)c2)C1=O` (stereo unspecified) gave PfHsp40 yeast 0, Sa RN4220 lethal 4, SSB-PriA inh 3, Sa ugtP lethal 1 and VHR inh abs 50*.
For CC(=NN1CCN(c2ccccc2)CC1)c1cccs1 the results were Sa RN4220 lethal 3, SSB-PriA inh -3, Mtb hypoxia rep -4 and Sa ugtP lethal 8.
Screening COc1cc(C(=O)NCCSc2ccc(Cl)cc2)cc(OC)c1OC returned PfHsp40 yeast -1, Sa RN4220 lethal 1, SSB-PriA inh -10, Mtb hypoxia rep -9, Sa ugtP lethal -5 and VHR inh abs -5.
`CNC(=O)c1sc(-c2ccccc2)nc1C` gave PfHsp40 yeast 93*, Sa RN4220 lethal -9, SSB-PriA inh -1, Mtb hypoxia rep 19, Sa ugtP lethal -3 and VHR inh abs -6.
`COC(=O)C1=C(c2ccc(OC(F)(F)F)cc2)CC2CCC1N2C(=O)N1CCCCC1` (stereo unspecified) gave Sa RN4220 lethal 5, Mtb hypoxia rep 5 and Sa ugtP lethal 7.
`CC1(C)SC2C(NC(=O)Cc3ccccc3)C(=O)N2C1C(=O)O` (stereo unspecified) gave Sa RN4220 lethal 100*, Mtb hypoxia rep 4 and Sa ugtP lethal 99*.
Screening Brc1ccc2[nH]c3c(N4CCc5ccccc5C4)ncnc3c2c1 returned Sa RN4220 lethal 72, SSB-PriA inh -8, Mtb hypoxia rep -4, Sa ugtP lethal 97* and VHR inh abs -2.
For O=C(NCc1cccs1)c1cc(OCc2ccccc2)no1 the results were SSB-PriA inh -9.
`COc1cc(C)c(Cl)cc1S(=O)(=O)NC1CC(C)(C)NC(C)(C)C1` gave Sa RN4220 lethal 0, Mtb hypoxia rep 6, Sa ugtP lethal 8 and VHR inh abs 38.

Screening data as filed in PubChem BioAssay.
